# More than one record can exist for a structure, and the calls need not agree. Active and inactive are the calls of the source. How the source made its calls: active means hit-call score of the fitted dose curve at least 0.9, where 1 is the maximum; inactive means score below 0.9.
# Read-out: CD90, THY1 (gene 7070)
# Test: BSK_BF4T_CD90: BioMAP Diversity Plus: BF4T Assay for CD90 Biomarker Activity (AID 2284262)
# Conditions: primary human bronchial epithelial cells with fibroblasts
# Procedure: BSK_BF4T is a cell-based, multiplexed-readout assay that uses bronchial epithelial cells and dermal fibroblasts, a human vascular primary cell, with measurements taken at 24 hours after chemical dosing in a microplate: 96-well plate.BSK_BF4T_CD90 is an assay component measured in the BSK_BF4T assay. It measures CD90 antibody related to regulation of gene expression using ELISA technology.Data from the assay component BSK_BF4T_CD90 was analyzed at the endpoint, BSK_BF4T_CD90, in the positive analysis fitting direction relative to DMSO as the negative control and baseline of activity. Using a type of binding reporter, gain or loss-of-signal activity can be used to understand protein changes. To generalize the intended target to other relatable targets, this assay endpoint is annotated to the 'cytokine' intended target family, where the subfamily is 'inflammatory factor'.
# The levels of cell surface (or secreted, indicated by the prefix "s") biomarker endpoints were measured by ELISA. Overt cytotoxicity to cells in confluent adherent cultures (all systems other than the BT system) was assessed by measuring total protein levels using sulforhodamine B (SRB) staining in parallel cultures at the time of biomarker measurements, indicated as SRB endpoints. For proliferation assays for adherent cell types, individual cell types are cultured at sub-confluence and relative cell numbers quantified by SRB staining at time points optimized for each system (48 h: 3C and CASM3C systems; 72 h: BT and HDF3CGF systems; 96 h: SAg system). SRB was performed by staining cells with 0.1% SRB after fixation with 10% TCA and reading wells at 560 nm.Viability and proliferation of PBMC (T cells) was quantified by Alamar Blue reduction for the SAg and BT systems. For PBMC viability (referred to as PBMC Cytotoxicity within the assay endpoint names), cells were plated (75,000/well in a 96-well plate) and then chemical samples added for 1 h before addition of activators, SEB and TSST-1 (20 ng/mL final concentration each). Cells were incubated for 90 h. Then, Alamar Blue (20 uL/well) (Invitrogen, Cat DAL1100) was added for 6 h, and the plates were read with a fluorescence microplate reader at 546/580 nm (excitation/emission). For PBMC proliferation, cells were plated and activated as above but incubated for only 16 h prior to addition of Alamar Blue. Plates were read after 6 h.
Structure (SMILES),outcome,AC50
OCC(F)(F)C(F)(F)C(F)(F)C(F)(F)C(F)(F)C(F)(F)C(F)(F)C(F)(F)C(F)(F)C(F)(F)C(F)(F)F,inactive,
O=S(=O)(O)C(F)(F)C(F)(F)C(F)(F)C(F)(F)C(F)(F)C(F)(F)C(F)(F)C(F)(F)C(F)(F)C(F)(F)F,inactive,
O=P(O)(O)CCC(F)(F)C(F)(F)C(F)(F)C(F)(F)C(F)(F)C(F)(F)F,inactive,
CN(Cc1cnc2nc(N)nc(N)c2n1)c1ccc(C(=O)N[C@@H](CCC(=O)O)C(=O)O)cc1,inactive,
O=C(O)CCC(F)(F)C(F)(F)C(F)(F)C(F)(F)C(F)(F)C(F)(F)F,inactive,
O=C(O)CCC(F)(F)C(F)(F)C(F)(F)C(F)(F)C(F)(F)F,inactive,
C=CC(=O)OCCC(F)(F)C(F)(F)C(F)(F)C(F)(F)C(F)(F)C(F)(F)C(F)(F)C(F)(F)F,inactive,
CN(CCO)S(=O)(=O)C(F)(F)C(F)(F)C(F)(F)C(F)(F)C(F)(F)C(F)(F)C(F)(F)C(F)(F)F,inactive,
O=C(CC(=O)C(F)(F)C(F)(F)C(F)(F)F)c1cccs1,inactive,9.69 µM (active)
O=C(O)C(F)(F)OC(F)(F)C(F)(F)OC(F)(F)C(F)(F)OC(F)(F)C(F)(F)C(F)(F)C(F)(F)F,inactive,14.6 µM (active)
O=P(O)(O)CCC(F)(F)C(F)(F)C(F)(F)C(F)(F)C(F)(F)C(F)(F)C(F)(F)C(F)(F)F,inactive,

# Reference: PubChem BioAssay (EPA / NIEHS)
